Structures are written as SMILES. About 620 (0.23%) of roughly 270,000 compounds were called active. Entries that show only a call come without a potency. Inconclusive results (about 12%) are left out. For the sample, actives were picked, then their nearest neighbours and some compounds at random. A number with no mark means an inactive call. Calls come from the whole dose curve; as a rule, active = well fitted inhibition curve with a large enough effect in the polarisation, with a control signal flat (not every such curve was filed as active); inconclusive = small, poorly fitted or top-dose-only effect, or effect the other way, or a change in a side signal; inactive = no such curve, though single readings can be large or run the other way; the % refers to the polarisation.
Potency is the fitted concentration of half-maximal effect.

Sequence of Menin (Homo sapiens) (O00255 whole entry, looked up, the tested form may be a part): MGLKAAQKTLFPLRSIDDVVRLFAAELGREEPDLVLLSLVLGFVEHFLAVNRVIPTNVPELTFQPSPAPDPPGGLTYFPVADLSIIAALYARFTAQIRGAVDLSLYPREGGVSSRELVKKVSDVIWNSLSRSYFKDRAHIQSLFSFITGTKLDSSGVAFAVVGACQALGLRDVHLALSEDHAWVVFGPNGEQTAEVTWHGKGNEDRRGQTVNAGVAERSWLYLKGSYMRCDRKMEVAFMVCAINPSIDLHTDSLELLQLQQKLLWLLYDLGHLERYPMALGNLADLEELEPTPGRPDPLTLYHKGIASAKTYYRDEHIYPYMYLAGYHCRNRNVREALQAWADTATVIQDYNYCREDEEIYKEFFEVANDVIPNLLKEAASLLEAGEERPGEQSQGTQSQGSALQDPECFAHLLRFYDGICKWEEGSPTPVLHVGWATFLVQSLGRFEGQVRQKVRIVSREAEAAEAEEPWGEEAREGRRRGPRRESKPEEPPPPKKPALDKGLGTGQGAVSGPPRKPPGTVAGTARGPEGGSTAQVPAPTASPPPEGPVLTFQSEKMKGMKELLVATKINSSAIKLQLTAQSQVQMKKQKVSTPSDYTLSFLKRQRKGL

This assay deals with Menin (Homo sapiens) (UniProt O00255). Briefly: qHTS Assay for Inhibitors Targeting the Menin-MLL Interaction in MLL Related Leukemias: Competition With Texas Red Labeled MLL-derived Mutant Peptide. The following applies: fluorescence polarization; series mostly up to 61.6 µM. The source says:
qHTS Assay for Inhibitors Targeting the Menin-MLL Interaction in MLL Related Leukemias NIH Chemical Genomics Center [NCGC] NIH Molecular Libraries Probe Centers Network [MLPCN] MLPCN Grant: MH084875-01A1 Assay Submitter (PI): Jolanta Grembecka, Tomasz Cierpicki, University of Virginia Translocations of the MLL (Mixed Lineage Leukemia) gene are frequently found in human leukemias affecting both children and adults. Fusion of MLL to one of more than 60 genes results in generation of oncogenic proteins upregulating Hox genes, which are vital to blood cell development. Patients harboring fusion of the MLL gene suffer from aggressive leukemias and respond poorly to available therapies. All of the oncogenic fusion proteins have a preserved N-terminal fragment of MLL that has been identified to interact with menin. It has been recently discovered that association with menin is critical to the leukemogenic activity of the MLL fusion oncoproteins. Selective targeting of the menin-MLL interaction could provide an attractive therapeutic approach to develop novel drugs for MLL-related leukemias. Small molecules blocking the menin-MLL interaction should reverse the oncogenic potential of MLL fusion proteins. We have developed and optimized a fluorescence polarization-based assay for the identification of Menin-MLL inhibitors. The assay was run employing two different MLL-derived peptides. The present assay uses a 12 amino acid peptide labeled with fluorescein at its N-terminus. This peptide consists of the menin high affinity binding motif from MLL and is potently bound by menin. Another peptide with a mutated sequence, labeled with Texas Red, was used in parallel as a less stringent screen for inhibitors.
The Menin protein, the MLL-wild type (w.t.) derived peptide (N-terminal 12 amino acids), the MLL-derived peptide labeled with Texas Red and the MLL-w.t. peptide labeled with Fluorescein were kindly supplied by laboratory of Dr. Jolanta Grembecka, University of Virginia. All protein and peptide solutions were stored in single use aliquots at -80C. The Eu3+ Cyrptate-conjugated mouse monoclonal antibody anti-6 Histidine (Eu3+-AB) and the Streptavidin-XL665 conjugate (XL665) were purchased from Cisbio International (Bedford, MA). All antibody and XL665 conjugate solution stocks were stored in single use aliquots at -20C. The Buffer components for all assays were purchased from Sigma-Aldrich (St. Louis, MO) and Invitrogen (Carlsbad, CA). FP Assay Reagents: 1. FP reaction buffer: 50 mM Tris-HCl pH 7.5, 50 mM NaCl, 1mM DTT. Before use, 0.05% BSA is added. 2. Menin protein, MLL-w.t. labeled with fluorescein, MLL-mutant peptide labeled with texas red. Stored in singe use aliquots at -80C. 3. MLL-w.t. unlabeled peptide as positive control: 10 uM final in FP buffer. FP Assay Procedure: 1. Prepare Menin at 200 nM, MLL-w.t.-fluorescein at 25 nM, and MLL-mutant-texas red at 50 nM mixture in FP buffer. 2. Prepare Menin at 200 nM, MLL-w.t.-fluorescein at 25 nM, MLL-mutant-texas red at 50 nM, and 10 uM MLL-w.t. unlabeled mixture in FP buffer. 3. Prepare MLL-w.t.-fluorescein at 25 nM and MLL-mutant-texas red at 50 nM mixture in FP buffer. 3. Dispense 4 ul per well of reagent in step 1 in columns 2, 4 - 48 in a black 1536 well plate, dispense 4 ul per well of reagents from steps 2 and 3 in columns 1 and 3 respectively. Incubate plate at ambient for 15 minutes. 4. Transfer 23 nl per well of compound to plate and incubate at ambient for 1 hr. 5. Read fluorescence polarization for each label using the PerkinElmer Envision. Envision protocol for fluorescein: FITC FP Dual Enh Mirror, Excitation filter 480, Emission filter (1) P-pol 535, Emission filter (2) S-pol 535 Envision protocol for texas red: FP Dual Enh Mirror, Excitation filter 555, Emission filter (1) P-pol 632, Emission filter (2) S-pol 632
For `COCCNC(=S)N(CCc1c(C)[nH]c2ccc(C)cc12)Cc1cccnc1`, the Potency result is “inactive”.

As for `C=C1C(=CC=C2CCC[C@@]3(C)[C@@H]2CC[C@H]3[C@H](C)CCCC(C)C)C[C@@H](O)C[C@@H]1O`, the Potency result is “inactive”.

For `COc1ccc(NC(=O)CSc2nc3ccccc3c(=O)n2C)cc1`, the Potency result is “inactive”.

For `Cc1cccn2c(=O)c(/C=C3\SC(=S)N(CC(C)C)C3=O)c(NCCCOC(C)C)nc12`, the Potency was 28.2 µM (active).

Turning to `COc1ccc2[nH]c(C(=O)N/N=C/c3cc(OC)c(OC)c(OC)c3)cc2c1`, the Potency entry was “inactive”.

Regarding `CCCCC(C(=O)NC(C)(C)C)N(Cc1ccccc1)C(=O)c1snc(C(N)=O)c1N` (stereo not given), the Potency entry is “inactive”.

With `COc1cccc(N(CC(=O)NCc2ccccc2)C(=O)CCC(=O)Nc2nccs2)c1`, the Potency entry was “inactive”.

Take `CCc1cccc(C)c1N1C(=O)CN(Cc2ccccc2)C1=S`: the Potency entry was “inactive”.

For the compound `COc1cc(CN2CCCC(C(=O)c3ccc(SC)cc3)C2)cc(Cl)c1O` (stereo not given), the Potency result is “inactive”.

Consider `Cc1ccc(CNC(=O)C2CCCN2S(=O)(=O)c2ccc3c(c2)C(C)(C)C(=O)N3C)cc1` (stereo not given), for which the Potency result was “inactive”.

For the compound `Cc1ccc(N2CCN(C(=O)c3cccs3)CC2)c(C)c1`, the Potency entry was “inactive”.

In the case of `COc1ccc(NC(=O)c2sc3nc(C)nc(N4CCN(c5ccccn5)CC4)c3c2C)c(OC)c1`, the Potency entry was “inactive”.

Turning to `CCOC(=O)C(Cc1ccc(N)cc1)N1C(=O)c2ccccc2C1=O` (stereo not given), the Potency entry is “inactive”.

Regarding `CCN(C(=O)C1CCCN(c2nc(-c3ccc(OC)cc3)no2)C1)c1ccc(OC)cc1` (stereo not given), the Potency entry is “inactive”.

As to `Cc1ccc(S(=O)(=O)c2nc(-c3cccs3)oc2NCc2cccnc2)cc1`, the Potency entry is “inactive”.

As for `CCOc1ccccc1NC(=S)NC(=O)CCc1ccccc1`, the Potency result is “inactive”.

Consider `COCCOC(=O)c1sc(=S)n(CCOC)c1N`, for which the Potency was 28.2 µM (active).

`O=C(CN1C(=O)COc2ccc(Cl)cc21)N1CCOCC1`: the Potency entry was “inactive”.

`NS(=O)(=O)c1ccc(CNC(=O)c2cccc(Oc3ccccc3)c2)cc1`: the Potency result is “inactive”.

Regarding `CC(=O)N1c2ccc(S(=O)(=O)N3CCCC(C(=O)Nc4ccc(C)cc4C)C3)cc2CC1C` (stereo not given), the Potency entry is “inactive”.

With `CCCN1CC=C2C(C#N)=C(N)C(C#N)(C#N)C(c3cc(OC)ccc3OC)C2C1` (stereo not given), the Potency result is “inactive”.

`NC(=O)c1ccc(Nc2ccc3c(c2)CCC3)c([N+](=O)[O-])c1`: the Potency result is “inactive”.

With `CCC1Sc2ccc(S(=O)(=O)CCC(=O)NCc3cccs3)cc2NC1=O` (stereo not given), the Potency entry is “inactive”.

Turning to `Cc1nc2ccc(C(=O)N(C)CC3CCCN(CCc4ccc(Cl)cc4)C3)cc2[nH]1` (stereo not given), the Potency result was “inactive”.

For the compound `CCc1ccc(C(CNc2nc(C(F)(F)F)nc3ccccc23)N(C)C)cc1` (stereo not given), the Potency entry was “inactive”.

On to `Cc1ccc(C(=O)NC23CC4CC(CC(C4)C2)C3)c(Cl)c1`, for which the Potency entry is “inactive”.

For `Cc1cc(=O)oc2c(C)c(OC(C)C(=O)NC3CCN(Cc4ccccc4)CC3)ccc12` (stereo not given), the Potency entry is “inactive”.

With `CCOC(=O)N1CC=C2C(C#N)=C(N)C(C#N)(C#N)[C@H](c3cccs3)[C@H]2C1`, the Potency result is “inactive”.

Regarding `Cc1ccccc1CN1CCC(C(=O)Nc2ccc(Oc3cccnc3)cc2)CC1`, the Potency result is “inactive”.

`CCOc1ccccc1NC(=S)N1CCN(c2cccc(C)c2C)CC1`: the Potency result was “inactive”.

`COc1ccc(CSc2nnnn2-c2ccc(O)cc2)cc1F`: the Potency result is “inactive”.

In the case of `CCCC[C@]12Cc3cc(OC)c(OC)cc3C(O1)C1=C(CC3(CCCCC3)OC1=O)O2`, the FP activity change, negative = inhibition is -17.1% [at 11.7 µM].

With `O=C1CN(Cc2ccccc2)S(=O)(=O)c2ccccc21`, the Potency entry was “inactive”.

On to `O=S(=O)(Nc1cccc(Oc2ccc(Cl)cc2)n1)c1ccc(F)cc1`, for which the Potency entry is “inactive”.

For `CC1C(=O)C(C)C(c2ccc(O)cc2)NC1c1ccc(O)cc1` (stereo not given), the Potency result was “inactive”.

With `CCc1ccc(N(C(=O)c2csnn2)C(C(=O)NC2CCCCC2)c2cccnc2)cc1` (stereo not given), the Potency entry is “inactive”.

For the compound `CN(C)c1ccnc(Oc2ccc(F)cc2)c1C#N`, the Potency entry was “inactive”.

Regarding `CCOC(=O)[C@H]1[C@H]2COc3cc(OC)ccc3[C@@H]2N2C(=O)N(c3ccc(Br)cc3)C(=O)[C@@]12C`, the Potency result was “inactive”.

For the compound `Cc1ccc(C(=O)Nc2nnc(-c3cccs3)s2)cc1C`, the Potency is 10 µM (active).

In the case of `CCOCCCn1c(SCC(=O)Nc2cc(OC)ccc2OC)nc2ccccc2c1=O`, the Potency result is “inactive”.

Turning to `COc1ccc(-c2nc3ccccc3c(=O)n2CCc2ccc(O)cc2)cc1`, the Potency entry is “inactive”.

Take `CCOc1ccc(N(CC(=O)NCCc2ccc(F)cc2)S(=O)(=O)c2ccccc2)cc1`: the Potency entry is “inactive”.

Consider `O=C1CCC(C(=O)N2CCN(c3ccccc3Cl)CC2)CN1CC1CCCCC1` (stereo not given), for which the Potency entry is “inactive”.

`C=C1CCN(C(CC(C)C)C(=O)NCc2cc(OC)c(OC)c(OC)c2)S(=O)(=O)c2ccccc21` (stereo not given): the Potency entry was “inactive”.

Take `CCC(=O)c1cn(CCOc2ccccc2OC)c2ccccc12`: the Potency result is “inactive”.

As to `Cc1cc(C)nc(N/N=C/c2c(CO)cnc(C)c2O)n1`, the Potency result was “inactive”.

Turning to `CCOC(=O)c1csc(CCNC(=O)c2oc3c(Cl)cc(C)cc3c2C)n1`, the Potency result was “inactive”.

For the compound `COCCNc1ccc(-c2n[nH]c(=O)c3ccccc23)cc1[N+](=O)[O-]`, the Potency result is “inactive”.

Consider `CCc1ccc(CN(C)C(=O)C2CCC(=O)N(Cc3cccc(OC)c3)C2)nc1` (stereo not given), for which the Potency result is “inactive”.

Consider `CCn1cc(CN2CCN(CC(C)(C)C)C(CCO)C2)c2ccccc21` (stereo not given), for which the Potency result is “inactive”.

(Values after PubChem BioAssay AID1768 (National Center for Advancing Translational Sciences (NCATS), 2009).)
